The record followed here is PubChem BioAssay AID488857 (Sanford-Burnham Center for Chemical Genomics, 2010).

One may read the inhibition as the relative decrease from the control value, in per cent.

The campaign covered roughly 1,400 compounds. About 560 (40%) were called active. The set was probably picked from earlier hits. This is one part of the list. Unmarked numbers belong to inactive results.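 How the source made its calls: active means mean inhibition over duplicate tests at 10 µM above 50%; inactive means the rest.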

This assay can be described thus: ASC/caspase-1 reporter retest in S. cerevisiae at one dose, specificity check for NALP1 project (AID 488857). The following applies: S. cerevisiae ASC/Caspase-1, beta-galactosidase luminescence, 24 h; at 10 µM; stronger effect = higher value.
Take `Fc1ccc(C(OCCN2CCCC2)c2ccc(Br)cc2)cc1` (centres undefined): the inhibition was 53.5% (active).

With `CCOCCN1CCN(c2nnc3n2-c2ccc(Cl)cc2C(c2ccccc2Cl)=NC3)CC1`, the inhibition was 30.9%. Under `CSc1ncc(Cl)c(C(=O)O)n1` (tested in a mixture with another compound) stands 35.1%; under `Cc1ccc(Cn2cc(C=O)c(-c3ccc(C)cc3)n2)cc1`, 67.5% (active).

For `CC(Cc1ccccc1)NC(=O)/C=C/c1ccc(Cl)cc1` (centres undefined), the inhibition was 71.7% (active).

For `C[C@H]1C[C@@H](C)C(=O)[C@@H]([C@H](O)CC2CC(=O)NC(=O)C2)C1`, the inhibition was 98.8% (active). Consider `Clc1ccc2nc3c(c(-c4ccccc4)c2c1)CNCC3`, for which the inhibition is 57% (active). Under `COc1cc(/C=C(/C)[N+](=O)[O-])ccc1OCc1ccccc1Cl` stands 80.2% (active). With `Cc1cc2ccccn2c1C(C[N+](=O)[O-])c1c(F)cccc1Cl` (centres undefined), the inhibition is 52.8% (active). Take `CNC(=O)Oc1ccc2ncccc2c1`: the inhibition was 42.4%.

For `CCOc1cc(CNCCc2c[nH]c3ccccc23)cc(Cl)c1OCC`, the inhibition was 43.5%. Under `CC1CCCC(C)N1/N=C/c1c[nH]c2ccc(Br)cc12` (centres undefined) stands 45.3%. Next, `COc1cc2c(cc1OC)CN(c1ccc([N+](=O)[O-])c(C(F)(F)F)c1)CC2`: 69% (active). Under `Cc1ccc(-c2nc(N3CCOCC3)s[n+]2-c2ccccc2)cc1` stands 61.9% (active).

Take `CC(Cc1ccccc1Sc1ccccc1)N(C)C` (centres undefined): the inhibition was 42.8%. As to `CN1CCN(c2ccc(N)c(N3CCN(C)CC3)c2)CC1`, the inhibition is 31.1%. Turning to `CN[C@H]1C[C@H]2O[C@@](C)([C@H]1OC)n1c3ccccc3c3c4c(c5c6ccccc6n2c5c31)C(=O)NC4`, the inhibition is 99.2% (active). Under `N#CCCn1cc(C(=O)NCc2ccccc2)c(-c2ccccc2)n1` stands 39.2%.

In the case of `CCCCCn1c(=O)c(C(=O)Nc2nc3ccccc3[nH]2)c(O)c2ccccc21`, the inhibition was 36.8%. Under `O=C1/C(=C/c2cccc([N+](=O)[O-])c2)N2CCC1CC2` stands 51.1% (active); under `CC(C)CCn1c(=O)c(C(=O)NCc2ccco2)c(O)c2ccccc21`, 44.8%. In the case of `Nc1c2c(nc3sc4c(c13)CCCCC4)CCCC2`, the inhibition was 91.1% (active). Next, `Cc1cccc(N2C(=O)NC(=O)/C(=C/c3ccc([N+](=O)[O-])o3)C2=O)c1`: 45%.

With `CCCCN(Cc1ccccc1)C1CCN(CCc2ccccc2)CC1`, the inhibition is 52.6% (active). With `Cc1ccc(C)c(NC(=S)NCCc2cnc[nH]2)c1`, the inhibition is 42.5%. Next, `O=C(c1ccccc1)C(CN1CCCC1)c1ccccc1` (centres undefined): 25.8%; `O=C1/C(=C/c2cc3c(cc2Cl)OCO3)N2CCC1CC2`: 55% (active). For `CN1C2CCC1/C(=C/c1ccccn1)C(=O)/C2=C\c1ccccn1`, the inhibition is 96.9% (active).

Regarding `CC(C)NS(=O)(=O)c1ccc(OCC(=O)N2CCN(C)CC2)cc1`, the inhibition is 17.6%. Under `c1ccc2sc(NC3=NCCN3)nc2c1` stands 100% (active). Next, `CC1(C)C[C@H]2C=C(C=O)[C@]3(C=O)C[C@]3(C)[C@H]2C1`: 81.3% (active). Consider `Nc1ccc(C2(c3ccc(N)cc3)CN3CCC2CC3)cc1`, for which the inhibition is 35%.

With `Nc1cc(Cl)c2nonc2c1[N+](=O)[O-]`, the inhibition is 57.1% (active). Under `Nc1c2c(nc3sc4c(c13)CCCC4)CCCCC2` stands 58.4% (active); under `O=C(c1cc2c(s1)-c1ccccc1OC2)N1CCC2(CC1)OCCO2`, 53.8% (active). As to `COCCNCCOc1ccc(C(C)(C)c2ccccc2)cc1`, the inhibition is 52.3% (active). Take `Cc1ccc(S(=O)(=O)NC(CC(=O)N2CCC3(CC2)OCCO3)c2ccco2)cc1` (centres undefined): the inhibition was 31.6%. Under `Cc1ccc(/C=C2\C(=O)NC(=O)N(CC3CCCO3)C2=O)s1` (centres undefined) stands 46.5%; under `CN1/C(=C\C=C\C2=[N+](C)c3ccc4ccccc4c3C2(C)C)C(C)(C)c2ccccc21`, 99.7% (active).
